Measured values reported in PubChem BioAssay (NCI).
Where “and” joins values, the source holds several entries; their conditions need not be identical. Identical values can stand only once. The panel holds about 83,000 compounds, 20% with a hit somewhere; the sample as a whole holds those more often.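 Activity criterion: percent growth below 10, measured after cells in 96-well plates were exposed to a single compound concentration for 48 hours.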 Calls of active or inactive are those of the source.

Legend:
Experiment in all cases: NCI-60 one-dose screen, 48 h (100 = growth as untreated, 0 = no growth, -100 = all killed)
Details in all cases: 10 µM unless noted
SR leukemia = tested on: SR leukemia
RPMI-8226 leukemia = tested on: RPMI-8226 leukemia
OVCAR-8 ovarian = tested on: OVCAR-8 ovarian
OVCAR-5 ovarian = tested on: OVCAR-5 ovarian
OVCAR-4 ovarian = tested on: OVCAR-4 ovarian
SK-OV-3 ovarian = tested on: SK-OV-3 ovarian
IGROV1 ovarian = tested on: IGROV1 ovarian
OVCAR-3 ovarian = tested on: OVCAR-3 ovarian
HS 578T breast = tested on: HS 578T breast
NCI/ADR-RES ovarian = tested on: NCI/ADR-RES ovarian
T-47D breast = tested on: T-47D breast
BT-549 breast = tested on: BT-549 breast
MDA-MB-435 melanoma = tested on: MDA-MB-435 melanoma
SW-620 colon = tested on: SW-620 colon
MCF7 breast = tested on: MCF7 breast
HCT-116 colon = tested on: HCT-116 colon
KM12 colon = tested on: KM12 colon
HCC-2998 colon = tested on: HCC-2998 colon

Measured: growth

Cc1ccc(S(=O)(=O)Nc2cc(Sc3ccccc3)c(O)c3ccccc23)cc1
inactive: SR leukemia 20.8% | RPMI-8226 leukemia 28.8% | OVCAR-5 ovarian 106% | SK-OV-3 ovarian 115% | IGROV1 ovarian 85% | HS 578T breast 98.7% | BT-549 breast 97.1% | SW-620 colon 108% | MCF7 breast 64.1% | HCT-116 colon 58.9% | KM12 colon 86.4%
active: OVCAR-8 ovarian -0.704% | OVCAR-4 ovarian -99.7% | OVCAR-3 ovarian -5.01% | NCI/ADR-RES ovarian 5.05% | T-47D breast -1.22% | MDA-MB-435 melanoma -95.4%

O=C1OCC2=C1C(c1cccc(C(F)(F)F)c1)c1cc3c(cc1N2CCO)OCCO3 (stereo not given)
inactive: SR leukemia 13.3% | RPMI-8226 leukemia 22.2% | OVCAR-8 ovarian 11.4% | OVCAR-5 ovarian 45.9% | OVCAR-4 ovarian 66.3% | SK-OV-3 ovarian 16.1% | IGROV1 ovarian 38% | HS 578T breast 27.8% | NCI/ADR-RES ovarian 22.2% | T-47D breast 51% | BT-549 breast 41.7% | SW-620 colon 24.5% | MCF7 breast 23.1% | HCT-116 colon 10.3% | KM12 colon 16.9%
active: OVCAR-3 ovarian -4.23% | MDA-MB-435 melanoma -41.1%

CCN(CC)CC(=O)Nc1ccc2ncnc(Nc3ccc(Oc4cccc(F)c4)c(Cl)c3)c2c1
active: SR leukemia 2.54%
inactive: RPMI-8226 leukemia 27.6% | OVCAR-8 ovarian 76.1% | OVCAR-5 ovarian 80.8% | OVCAR-4 ovarian 52.6% | SK-OV-3 ovarian 22.4% | IGROV1 ovarian 18% | OVCAR-3 ovarian 52.7% | HS 578T breast 79.5% | NCI/ADR-RES ovarian 69.6% | T-47D breast 54.5% | BT-549 breast 78.5% | MDA-MB-435 melanoma 75% | SW-620 colon 67.6% | MCF7 breast 52.9% | HCT-116 colon 64.7% | HCC-2998 colon 53.1% | KM12 colon 51.5%

CCN(CC)/C([O-])=c1\cccc\c1=C1\N=C(c2ccccc2)N=C1[n+]1ccc(-c2ccccc2)cc1
inactive: SR leukemia 102% | RPMI-8226 leukemia 98.4% | OVCAR-8 ovarian 97.6% | OVCAR-5 ovarian 87.8% | OVCAR-4 ovarian 99.5% | SK-OV-3 ovarian 105% | IGROV1 ovarian 54.7% | OVCAR-3 ovarian 94% | HS 578T breast 109% | NCI/ADR-RES ovarian 98.2% | T-47D breast 90.5% | BT-549 breast 93.3% | MDA-MB-435 melanoma 96.8% | SW-620 colon 91.6% | MCF7 breast 93% | HCT-116 colon 97% | HCC-2998 colon 93.3% | KM12 colon 96.3%

COc1cc(-c2nn(-c3cccc(NC(=O)CCN4CCN(C)CC4)c3)cc2-c2ccncc2)ccc1Cl
active: SR leukemia -43.5% | RPMI-8226 leukemia 4.86% | OVCAR-3 ovarian 2.81% | HS 578T breast -0.227% | MDA-MB-435 melanoma -46.3%
inactive: OVCAR-8 ovarian 35.1% | OVCAR-5 ovarian 67.9% | OVCAR-4 ovarian 59.7% | SK-OV-3 ovarian 23.1% | IGROV1 ovarian 49.7% | NCI/ADR-RES ovarian 39.9% | T-47D breast 35.3% | BT-549 breast 22.4% | SW-620 colon 26.8% | MCF7 breast 13.8% | HCT-116 colon 17% | HCC-2998 colon 54.7% | KM12 colon 22.2%

O=C(Nc1cc(C(F)(F)F)cc(C(F)(F)F)c1)c1cc(Cl)ccc1O
19.3% (inactive) and 2.52% (active): OVCAR-3 ovarian
inactive: OVCAR-5 ovarian 27.2% and 23.1% | OVCAR-4 ovarian 24.8% and 20.3%
active: SR leukemia -8.27% | RPMI-8226 leukemia -31.5% and -35.6% | OVCAR-8 ovarian -37.8% and 3.24% | SK-OV-3 ovarian -56.9% and 1.67% | IGROV1 ovarian 4.82% and 9.9% | HS 578T breast -8.03% | NCI/ADR-RES ovarian -1.25% and 2.06% | T-47D breast -14% and -1.66% | BT-549 breast -31.5% | MDA-MB-435 melanoma -21.2% and -8.57% | SW-620 colon 2% and 5.7% | MCF7 breast 3.02% and 1.11% | HCT-116 colon -20.2% and -28.9% | KM12 colon -24.3% and -33%

N#C/C(=C\c1ccccc1Cl)c1cc2ccccc2[nH]1
inactive: SR leukemia 60% | RPMI-8226 leukemia 77.1% | OVCAR-8 ovarian 96.4% | OVCAR-5 ovarian 95.8% | OVCAR-4 ovarian 96.4% | SK-OV-3 ovarian 76.3% | IGROV1 ovarian 84.7% | OVCAR-3 ovarian 101% | HS 578T breast 92.9% | NCI/ADR-RES ovarian 95.5% | T-47D breast 38% | BT-549 breast 89.1% | MDA-MB-435 melanoma 101% | SW-620 colon 89% | MCF7 breast 36% | HCT-116 colon 87.4% | KM12 colon 82.6%

COc1ccc(-c2ccc(-c3ccc(C(=N)N)cn3)o2)cc1Cl
inactive: OVCAR-8 ovarian 12.3% | OVCAR-5 ovarian 68.6% | OVCAR-4 ovarian 38.8% | SK-OV-3 ovarian 84.8% | IGROV1 ovarian 68.7% | HS 578T breast 59.1% | NCI/ADR-RES ovarian 82.8% | T-47D breast 31.1% | BT-549 breast 57.8% | HCC-2998 colon 67.5% | KM12 colon 16.4%
active: SR leukemia -28.3% | RPMI-8226 leukemia -35.5% | OVCAR-3 ovarian -13.2% | MDA-MB-435 melanoma -69.4% | SW-620 colon -50.3% | MCF7 breast -31.1% | HCT-116 colon 0.389%
